Results reported in article PMC4336329 (PLoS ONE, 2015).
The campaign covered roughly 310,000 compounds. About 14,000 (4.5%) showed an effect of 50% or more. Effects have a minus sign here. For the sample, strong results were picked, then their nearest neighbours and some compounds at random.

Biological target: human ether-à-go-go-related gene (hERG) potassium channel (human, UniProt Q12809)
Test: primary screen, population patch clamp on CHO cells stably expressing hERG; higher = less effect of the substance
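Note: peak tail current of the secondary pulse compared with the same well before compound.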

Sequence of human ether-à-go-go-related gene (hERG) potassium channel (Q12809 whole entry, looked up): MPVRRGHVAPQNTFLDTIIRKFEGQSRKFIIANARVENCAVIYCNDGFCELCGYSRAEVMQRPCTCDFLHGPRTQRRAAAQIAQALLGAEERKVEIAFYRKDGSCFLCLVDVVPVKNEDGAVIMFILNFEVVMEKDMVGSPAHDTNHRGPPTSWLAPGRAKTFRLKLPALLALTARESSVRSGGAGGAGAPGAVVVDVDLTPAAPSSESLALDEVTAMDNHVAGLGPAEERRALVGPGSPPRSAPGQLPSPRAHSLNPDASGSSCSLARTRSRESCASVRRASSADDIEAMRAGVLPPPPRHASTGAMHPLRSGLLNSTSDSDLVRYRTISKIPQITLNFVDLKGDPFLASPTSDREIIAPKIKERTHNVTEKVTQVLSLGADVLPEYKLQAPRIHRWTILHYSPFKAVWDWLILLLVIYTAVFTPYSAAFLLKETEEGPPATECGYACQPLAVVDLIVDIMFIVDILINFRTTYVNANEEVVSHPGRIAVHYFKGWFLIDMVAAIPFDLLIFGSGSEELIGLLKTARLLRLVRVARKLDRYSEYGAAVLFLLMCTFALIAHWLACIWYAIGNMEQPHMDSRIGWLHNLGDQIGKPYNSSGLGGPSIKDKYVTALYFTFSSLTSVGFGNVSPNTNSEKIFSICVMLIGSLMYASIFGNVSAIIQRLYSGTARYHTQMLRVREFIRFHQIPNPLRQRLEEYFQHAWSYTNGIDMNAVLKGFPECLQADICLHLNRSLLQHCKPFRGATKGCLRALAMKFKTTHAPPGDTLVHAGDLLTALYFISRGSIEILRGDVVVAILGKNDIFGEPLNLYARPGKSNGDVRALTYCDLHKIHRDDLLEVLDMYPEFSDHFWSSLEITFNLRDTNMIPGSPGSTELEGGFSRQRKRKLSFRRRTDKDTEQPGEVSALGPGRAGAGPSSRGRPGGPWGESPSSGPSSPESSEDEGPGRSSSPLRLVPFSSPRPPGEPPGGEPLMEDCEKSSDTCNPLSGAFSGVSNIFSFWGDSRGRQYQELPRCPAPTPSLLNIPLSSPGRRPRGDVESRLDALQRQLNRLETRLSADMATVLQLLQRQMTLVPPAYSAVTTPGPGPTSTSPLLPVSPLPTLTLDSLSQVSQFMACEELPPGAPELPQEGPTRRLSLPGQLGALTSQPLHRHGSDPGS

Row | SMILES | hERG current change (%, negative = inhibition) at 10uM [%]
1 | CCN(CC)c1ccc(CNc2nc3ccccc3n2CC)cc1 | -23.5
2 | O=S(=O)(c1cccs1)N1CCC(Cc2ccccc2)CC1 | 6.58
3 | COc1ccc(-n2c(/C=C/c3ccc(O)cc3)nc3ccccc3c2=O)cc1 | -21.6
4 | CC(NC(=O)COc1ccccc1)C(c1cccs1)N1CCCC1 (stereo not drawn) | -2.64
5 | COc1cc(OC)c(OC)cc1/C=C(\C#N)C(=O)NCc1cccs1 | 20.6
6 | CCc1cccc(NC(=S)N(CCN(C)C)C(C)c2ccncc2)c1 (stereo not drawn) | -44
7 | Cc1ccc(S(=O)(=O)NC(=O)c2cc(C)n(CCCn3ccnc3)c2C)cc1 | -2.28
8 | COc1ccccc1N1CCN(CCC(=O)Nc2ccc(F)cc2)CC1 | -19.3
9 | C=CCN(C(=O)C1=NN(C2CCS(=O)(=O)C2)C(=O)CC1)c1nc(-c2ccc([N+](=O)[O-])cc2)cs1 (stereo not drawn) | -63.5
10 | COC(=O)C(C(=O)OC)=C(/C=C/C=C/N(C)C)N(C)C | 13.9
11 | CCn1cc(C(=O)N2CCCC(C(=O)c3ccc4ccccc4c3)C2)cn1 (stereo not drawn) | -18.1
12 | C=CCc1cc(Cl)ccc1OCCn1ccnc1.O=C(O)C(=O)O | -10.1
13 | COc1ccc(Cl)cc1NC(=O)CSc1nnc(CN2CCOCC2)n1-c1ccc(Cl)cc1 | -46.6
14 | COc1cccc(NC(=O)CN(C)C(=O)c2ccc3ccccc3c2)c1 | 1.99
15 | COc1cccc(N2CCN(C(=O)c3ccc(CS(=O)Cc4ccc(C)cc4)o3)CC2)c1 (stereo not drawn) | -11.4
16 | O=C(CSc1nc2ccccc2[nH]1)c1ccco1 | -4.74
17 | N#Cc1ccccc1/C=N/Nc1nc(-c2ccccc2)c2cc(Br)ccc2n1 | -67.4
18 | O=C(Cc1ccc(Br)cc1)NCCc1ccc(F)cc1 | 11.3
19 | COCCNC(=S)N(Cc1cccnc1)Cc1ccc(OC)c(OC)c1.O=C(O)C(=O)O | 9.52
20 | O=C(CSc1nnc(SCc2ccccc2)s1)N/N=C/C=C\c1ccco1 | 9.17
21 | COc1ccc(CCNC(=O)COC(=O)Cc2ccc(OC)cc2)cc1 | 9.48
22 | CCCCCCNCc1ccc(Br)cc1.Cl | -61.7
23 | O=C(Nc1nc2ccc(Cl)cc2s1)c1ccc(Br)o1 | 4.25
24 | CCCS(=O)(=O)N1CCCC(C(=O)NCCCN(C)c2ccccc2)C1 (stereo not drawn) | 5.82
25 | COc1ccc(CC(=O)N2CCN(c3ccccn3)CC2)cc1 | 7.79
26 | CC(=O)c1c(C)[nH]c(C(=O)Nc2ccc(Cl)cc2)c1C | -9.14
27 | CC(NC(=O)C(C)(C)C)C(c1cccs1)N1CCN(Cc2ccccc2)CC1 (stereo not drawn) | -14.3

Row | SMILES | hERG current change (%, negative = inhibition) at 10uM [%]
28 | Cc1cccc(CSC2=NCCN2S(=O)(=O)c2ccc(F)cc2)c1 | -0.802
29 | Cl.N=c1c2c(n(Cc3ccc(Cl)c(Cl)c3)c3c1CCC3)CCCC2 | -15.8
30 | Cc1nn(C)cc1NC(=O)c1cc2nc(-c3ccco3)cc(C(F)(F)F)n2n1 | 4.66
31 | CCc1noc(C)c1C(=O)N1CCCC(C(=O)c2cc(F)ccc2F)C1 (stereo not drawn) | -41.2
32 | C=CCn1cc(C(=O)NCCOC)c(=O)c2cc(S(=O)(=O)N3CCCCCC3)ccc21 | -65.8
33 | CCOC(=O)c1cc2c(=O)n3cccc(C)c3nc2n(Cc2ccco2)c1=NC(=O)c1ccccc1 | -37.2
34 | CCn1c(CCCOc2ccc(Cl)cc2Cl)nnc1SCC(=O)Nc1cc(F)ccc1C | -13.1
35 | CN(Cc1cn[nH]c1-c1ccc2c(c1)OCO2)C1CCOCC1 | 12.7
36 | N#CCc1nc(CSc2nc3ccccc3s2)cs1 | -2.16
37 | COC(=O)c1ccc(N2CCN(C(=O)C3CC3)CC2)c([N+](=O)[O-])c1 | -7.61
38 | O=C(CCCCCN1C(=O)[C@@H]2Cc3ccccc3CN2C1=O)Nc1cccc(F)c1 | -67.9
39 | Cc1cc(C)cc(NC(=O)C(NCCN2CCOCC2)c2ccccc2)c1.O=C(O)C(=O)O (stereo not drawn) | -7.91
40 | CCCNC(=O)OC[C@H]1O[C@H](CCO/N=C/C[C@@H]2C=C[C@H](OC(C)=O)[C@@H](COC(C)=O)O2)C=C[C@@H]1Oc1ccc(OC)cc1 | -59.7
41 | O=[N+]([O-])c1ccc(/C=N/N2CCN(Cc3ccccc3)CC2)cc1 | -56.3
42 | COc1ccc(-c2nc(CN3CCC(C(=O)N4CCOCC4)CC3)c(C)o2)cc1C | -6.98
43 | Cc1nc2cc3nc(C(F)(F)F)[nH]c3cc2[nH]1 | 0.0754
44 | COc1ccc(NC(=O)CN2CCN(c3ccc(F)cc3)CC2)cc1 | -4.62
45 | COc1cccc(NC(=O)CSc2nnc(Cc3cccn3C)n2-c2ccc(F)cc2)c1 | -15.5
46 | CCc1ccc(CNc2ccc3c(c2)ncn3C(C)(C)C)cc1 | -36.1
47 | C(=C\c1ccccc1)/C=N/Nc1ccc2nncn2n1 | -19.7
48 | CN(C)c1ccc(CNc2ccc3c(c2)ncn3C(C)(C)C)cc1 | -27.2
49 | N#CCCN(Cc1cccnc1)C(=S)Nc1ccc(OC(F)F)cc1 | -78.2
50 | Cc1nn(Cc2ccc(Cl)cc2)c(C)c1NC(=O)CCCn1nc([N+](=O)[O-])c(Cl)c1C | -64
51 | COc1cc(/C=N/NC(=O)Cc2ccccc2)cc(OC)c1OC | 8.74
52 | O=C(c1ccc(Cl)cc1)N1CCN(c2cc(=O)[nH]nc2-c2ccccc2)CC1 | -58.3
53 | COc1ccc(C(=O)Nc2ccccc2C)cc1S(=O)(=O)N1CCOCC1 | 2.73
54 | COc1ccc(OC)c(NC(=O)CN2CCN(C(=O)c3ccco3)CC2)c1 | -23.7
